The test can be described thus: inhibitors of zVAD-triggered necroptosis in L929, confirmation, L929 cells, duplicate runs (AID 463117).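 Note: 0% = cells with zVAD alone and 100% = vehicle cells without zVAD.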 The settings on record: L929 zVAD-induced necroptosis rescue, ATP luminescence, 24 h; at 10 µM; stronger effect = higher value.

The list shows a part of the results. Unmarked numbers belong to inactive results. The source made the active and inactive calls.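 Rule for the calls: active = mean protection from necroptosis of at least 50% over duplicate tests; inactive = mean protection below 50%.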

In the case of `CC(=O)Nc1cccc(-c2cnc3ccccc3n2)c1`, the activation (protection from necroptosis) is 1.04%.
With `COc1cc(/C=N/Nc2nc3ccccc3s2)ccc1O` the figure was 75.3% (active); with `O=C(COc1cccc(-n2cnnn2)c1)NCCC1=CCCCC1`, 36.6%; with `Cc1cccc(NC(=O)Nc2ccc3c(c2)OCO3)n1`, -0.556%.
With `CC1CCCC(C)N1CCCNC(=O)c1cc2c(=O)n(C)c3ccccc3c2n1C` (stereo not given) the figure was 37.3%.
With `Cc1csc(NC(=O)NC2(C(F)(F)F)Oc3ccccc3O2)n1` the figure was 1.61%; with `COc1ccc(N=Cc2c(O)[nH]c3ccccc23)cc1OC`, 76% (active); with `Cc1ccc(NC(=O)COc2ccc(-n3ccnc3)cc2)cc1Cl`, 62.3% (active).
For `C[C@@H]1C[C@@H]2O[C@H]2/C=C\C=C\C(=O)Cc2c(Cl)c(O)cc(O)c2C(=O)O1`, the activation (protection from necroptosis) was 76.5% (active).
As for `Cc1cc(NC(=O)c2cnn3cccnc23)n(-c2ccccc2)n1`, the figure is 21.5%.
With `COc1ccc(-n2cnc3cc(NCc4ccco4)ccc32)cc1`, the activation (protection from necroptosis) was 52.9% (active).
With `CCOC(=O)N1CCN(C(=O)CNC(=O)Cc2ccc(Cl)cc2)CC1` the figure was 34.3%; with `COc1ccc2nc(NC(=O)NC3CCCCC3)sc2c1`, 37.5%.
As for `CCN(CC)S(=O)(=O)c1ccc(NC(=O)c2cccnc2Cl)c(NC(=O)c2cccnc2Cl)c1`, the figure is 2.93%; as for `CC(=O)c1cc(C#N)c(SCC(=O)Nc2nccs2)nc1C`, 0.793%; as for `COc1ccc(Nc2ncc(F)c(N3CCOCC3)n2)cc1`, 1.91%.
`CC(=O)Nc1ccc(NC(=S)NC(=O)/C=C/c2ccccc2)cc1`: the activation (protection from necroptosis) was -0.0785%.
As for `CCn1c(SCCC(C)C)nnc1-c1c[nH]c2ccccc12`, the figure is 2.15%.
As for `CCOc1ccc(C(=O)Nc2nccs2)cc1[N+](=O)[O-]`, the activation (protection from necroptosis) was 1.6%.
As for `OCCCNc1nccc(-c2cc(Nc3cccc(Cl)c3)ncn2)n1`, the figure is 102% (active).
`COc1cc(N=Cc2c(O)[nH]c3ccccc23)cc(OC)c1OC`: the activation (protection from necroptosis) was 72.9% (active).
Take `Cc1[nH]c(=O)c(C(=O)/C=C/c2ccccc2)c2c1CCCC2`: the activation (protection from necroptosis) is 1.29%.
`Cc1ccccc1NC(=O)CSC1=NCCN1`: the activation (protection from necroptosis) is 7.19%.
With `COc1ccc(-n2cnc3cc(C(=O)NC4CCCC4)ccc32)cc1` the figure was 62% (active).
Regarding `COc1ccc(-c2csc(Nc3ccc(O)cc3)n2)cc1`, the activation (protection from necroptosis) is 30.2%.
As for `Cc1ccc(NC(=O)NC2CCCCC2)cc1S(=O)(=O)N1CCOCC1`, the figure is 2.38%.
With `O=C(CSc1ccc([N+](=O)[O-])cn1)Nc1ccc(N2CCOCC2)c(Cl)c1` the figure was 3.3%; with `CCn1c(SCC(=O)Nc2nc3ccc(OC)cc3s2)nnc1-c1ccoc1C`, 1.15%.
Take `Oc1ccc(-c2onc3ccc(Cl)cc23)cc1`: the activation (protection from necroptosis) is 11.4%.
With `Cn1ccc(NC(=O)Nc2ccc(Cl)cc2)n1` the figure was 28.3%.
As for `Cc1ccc(Nc2ccccc2N)cc1`, the figure is 5.52%; as for `Cc1cc(-n2cnc(-c3cn(C)nc3C)n2)no1`, 27.6%.
As for `Oc1ccc(/C=N/Nc2ccc(C(F)(F)F)cn2)cc1O`, the figure is 83.8% (active); as for `CC1CCCCC1NC(=O)/C(C#N)=C/C=C/c1ccccc1[N+](=O)[O-]` (stereo not given), 4.07%.
With `CC(=O)c1ccc(S(=O)(=O)N2CCN(C(=O)/C=C/c3ccc4ccccc4n3)CC2)cc1`, the activation (protection from necroptosis) was 2.81%.
